The test system of assay [1] is PRMT1 (protein arginine N-methyltransferase 1). Briefly: PRMT1 binders on small-molecule microarrays, primary screen, biochemical, small-molecule microarray, 635 nm fluorescence (AID 1088).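 Note: binding of Prmt1 protein to compounds spotted on small-molecule microarray slides.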 The following applies: small-molecule microarray binding, higher = more signal.
A short description of assay [2]: yeast growth modulation, basal conditions, primary screen, YJM789 clinical isolate, OD600, 24 h (AID 1089).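 Note: growth of clinical yeast isolate S. cerevisiae YJM 789 seeded 1000 cells per well; test concentration not given here.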 The following applies: S. cerevisiae YJM789 growth, higher = more signal, called active from +8 up or from −8 down.
Assay [3] in a line: fission yeast growth modulation, primary screen, strain 972, OD600, 24 h, no modulator (AID 1090).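 Note: basal condition with compound alone and no growth modifier present; test concentration not given here.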 The following applies: S. pombe 972 growth, higher = more signal, called active from +8 up or from −8 down.
Assay [4] is described as follows: S. cerevisiae growth modulation with rapamycin, primary screen, strain BY4716, OD600, 96 h (AID 1091). Note: test concentration not given here. The following applies: higher = more signal, called active from +8 up or from −8 down.
Assay [5] deals with Torsin-1A-interacting protein 2 (Homo sapiens) (UniProt Q8NFQ8). Briefly: LULL1 binders on small-molecule microarray, primary screen, cell lysate, human LULL1 lysate, 635/667 nm fluorescence (AID 1092).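 Note: probe is lysate of COS7 cells overexpressing human LULL1; score merges per-feature 667 nm fluorescence with signal-to-noise.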 The following applies: hLULL1 lysate binding, 635 nm fluorescence, higher = more signal.
Assay [6] in a line: E. coli growth modulation, two-sided OD650, primary screen, E. coli filamentation project, strain DRC41, 24 h (AID 1093).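 Note: MC1000 strain lacking acrAB efflux and sulA so SOS filamentation is blocked; test concentration not given here.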 The following applies: OD650, 24 h, higher = more signal, called active from +8 up or from −8 down.
Assay [7] is described as follows: small-molecule microarray binders of probe aLefty2, primary screen, biochemical, biotinylated probe, 635/667 nm fluorescence (AID 1094).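 Note: score merges spot fluorescence near 667 nm with spot signal-to-noise ratio.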 The following applies: higher = more signal.
For assay [8], the system named is Noggin (protein binding on small-molecule microarray). The assay can be described thus: Noggin binders on small-molecule microarray, primary screen, biochemical, 635/667 nm fluorescence (AID 1095).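 Note: score merges 667 nm feature fluorescence with signal to noise over triplicate slides.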 The following applies: 635 nm fluorescence, higher = more signal.
Assay [9] addresses Neurogenic locus notch homolog protein 3 (Homo sapiens) (UniProt Q9UM47). The assay can be described thus: NOTCH3 binders on small-molecule microarray, primary screen, biochemical, 635/667 nm fluorescence (AID 1096). The following applies: NOTCH3 binding, 635 nm fluorescence, higher = more signal.
Assay [10] is described as follows: small-molecule microarray binders of probe aEGFR, primary screen, biochemical, biotinylated probe, 635/667 nm fluorescence (AID 1097).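 Note: probe is a biotinylated anti-EGFR antibody binding compounds printed on slides; score combines fluorescence near 667 nm and signal to noise of each spot.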 The following applies: higher = more signal.
The test system of assay [11] is Plasmodium falciparum Sir2 (PF13_0152, Sir2A). Briefly: pfSir2 binders on small-molecule microarrays, primary screen, biochemical, small-molecule microarray, 635 nm fluorescence (AID 1098).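 Note: score merges spot fluorescence intensity with its signal-to-noise ratio.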 The following applies: small-molecule microarray binding, fluorescence 635 nm; higher = more signal.
A short description of assay [12]: small-molecule microarray binders of probe aDKK1, primary screen, biochemical, biotinylated probe, 635/667 nm fluorescence (AID 1099).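 Note: score merges 667nm spot fluorescence with signal to noise across triplicate slides; reference of the scale not given here.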 The following applies: higher = more signal.
Assay [13] in a line: small-molecule microarray binders of probe aCHRDL2, primary screen, biochemical, biotinylated probe, 635/667 nm fluorescence (AID 1100). The following applies: higher = more signal.
Assay [14] in a line: splicing luciferase reporter signal modulators, primary screen, spliceosome inhibition project, cell-based, HEK293, splice +/- reporter (AID 1101).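 Note: HEK293 cells carrying a splicing-competent luciferase reporter gene; test concentration not given here.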 The following applies: luminescence, 24 h, higher = more signal, called active from +8 up or from −8 down.
The target in assay [15] is Fibroblast growth factor 10 (Homo sapiens) (UniProt O15520). Briefly: FGF10 binders on small-molecule microarrays, primary screen, biochemical, small-molecule microarray, 635 nm fluorescence (AID 1102). The following applies: FGF10 binding, fluorescence 635 nm, higher = more signal.
The test system of assay [16] is glycogen synthase kinase-3 (GSK3A per assay name; protocol says GSK3B). The assay can be described thus: GSK3 binders on small-molecule microarrays, primary screen, biochemical, small-molecule microarray, 635 nm fluorescence, GSK3A (AID 1103). Note: the record names both GSK3A and GSK3B. The following applies: small-molecule microarray binding, fluorescence 635 nm; higher = more signal.
The target in assay [17] is Epidermal growth factor receptor (Homo sapiens) (UniProt P00533). The assay can be described thus: EGFR binders on small-molecule microarrays, primary screen, biochemical, small-molecule microarray, 635 nm fluorescence (AID 1104).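 Note: score merges 667 nm emission intensity with spot signal to noise over triplicate slides.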 The following applies: EGFR binding, higher = more signal.
In assay [18] the target is Follistatin-related protein 3 (Homo sapiens) (UniProt O95633). The assay can be described thus: FSTL3 binders on small-molecule microarrays, primary screen, biochemical, small-molecule microarray, 635 nm fluorescence (AID 1105).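 Note: score merges emission near 667 nm and signal to noise per printed spot across three slides.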 The following applies: FSTL3 binding, higher = more signal.
In assay [19] the target is Dickkopf-related protein 1 (Homo sapiens) (UniProt O94907). Briefly: DKK1 binders on small-molecule microarrays, primary screen, biochemical, small-molecule microarray, 635 nm fluorescence scan (AID 1106).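 Note: score merges emission near 667 nm with signal to noise over three replicate slides.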 The following applies: DKK1 binding, higher = more signal.
Assay [20] deals with Inhibin beta A chain (activin A). Briefly: INHBA (activin A) binders on microarrays, primary screen, biochemical, small-molecule microarray, 635 nm fluorescence scan (AID 1107).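 Note: mouse activin A protein probed at 4.33 µg/mL on printed slides; score merges bound-protein fluorescence near 667 nm with spot signal-to-noise.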 The following applies: small-molecule microarray binding, higher = more signal.

The source made the active and inactive calls.

Neurogenic locus notch homolog protein 3 (Homo sapiens), sequence (Q9UM47 whole entry, looked up): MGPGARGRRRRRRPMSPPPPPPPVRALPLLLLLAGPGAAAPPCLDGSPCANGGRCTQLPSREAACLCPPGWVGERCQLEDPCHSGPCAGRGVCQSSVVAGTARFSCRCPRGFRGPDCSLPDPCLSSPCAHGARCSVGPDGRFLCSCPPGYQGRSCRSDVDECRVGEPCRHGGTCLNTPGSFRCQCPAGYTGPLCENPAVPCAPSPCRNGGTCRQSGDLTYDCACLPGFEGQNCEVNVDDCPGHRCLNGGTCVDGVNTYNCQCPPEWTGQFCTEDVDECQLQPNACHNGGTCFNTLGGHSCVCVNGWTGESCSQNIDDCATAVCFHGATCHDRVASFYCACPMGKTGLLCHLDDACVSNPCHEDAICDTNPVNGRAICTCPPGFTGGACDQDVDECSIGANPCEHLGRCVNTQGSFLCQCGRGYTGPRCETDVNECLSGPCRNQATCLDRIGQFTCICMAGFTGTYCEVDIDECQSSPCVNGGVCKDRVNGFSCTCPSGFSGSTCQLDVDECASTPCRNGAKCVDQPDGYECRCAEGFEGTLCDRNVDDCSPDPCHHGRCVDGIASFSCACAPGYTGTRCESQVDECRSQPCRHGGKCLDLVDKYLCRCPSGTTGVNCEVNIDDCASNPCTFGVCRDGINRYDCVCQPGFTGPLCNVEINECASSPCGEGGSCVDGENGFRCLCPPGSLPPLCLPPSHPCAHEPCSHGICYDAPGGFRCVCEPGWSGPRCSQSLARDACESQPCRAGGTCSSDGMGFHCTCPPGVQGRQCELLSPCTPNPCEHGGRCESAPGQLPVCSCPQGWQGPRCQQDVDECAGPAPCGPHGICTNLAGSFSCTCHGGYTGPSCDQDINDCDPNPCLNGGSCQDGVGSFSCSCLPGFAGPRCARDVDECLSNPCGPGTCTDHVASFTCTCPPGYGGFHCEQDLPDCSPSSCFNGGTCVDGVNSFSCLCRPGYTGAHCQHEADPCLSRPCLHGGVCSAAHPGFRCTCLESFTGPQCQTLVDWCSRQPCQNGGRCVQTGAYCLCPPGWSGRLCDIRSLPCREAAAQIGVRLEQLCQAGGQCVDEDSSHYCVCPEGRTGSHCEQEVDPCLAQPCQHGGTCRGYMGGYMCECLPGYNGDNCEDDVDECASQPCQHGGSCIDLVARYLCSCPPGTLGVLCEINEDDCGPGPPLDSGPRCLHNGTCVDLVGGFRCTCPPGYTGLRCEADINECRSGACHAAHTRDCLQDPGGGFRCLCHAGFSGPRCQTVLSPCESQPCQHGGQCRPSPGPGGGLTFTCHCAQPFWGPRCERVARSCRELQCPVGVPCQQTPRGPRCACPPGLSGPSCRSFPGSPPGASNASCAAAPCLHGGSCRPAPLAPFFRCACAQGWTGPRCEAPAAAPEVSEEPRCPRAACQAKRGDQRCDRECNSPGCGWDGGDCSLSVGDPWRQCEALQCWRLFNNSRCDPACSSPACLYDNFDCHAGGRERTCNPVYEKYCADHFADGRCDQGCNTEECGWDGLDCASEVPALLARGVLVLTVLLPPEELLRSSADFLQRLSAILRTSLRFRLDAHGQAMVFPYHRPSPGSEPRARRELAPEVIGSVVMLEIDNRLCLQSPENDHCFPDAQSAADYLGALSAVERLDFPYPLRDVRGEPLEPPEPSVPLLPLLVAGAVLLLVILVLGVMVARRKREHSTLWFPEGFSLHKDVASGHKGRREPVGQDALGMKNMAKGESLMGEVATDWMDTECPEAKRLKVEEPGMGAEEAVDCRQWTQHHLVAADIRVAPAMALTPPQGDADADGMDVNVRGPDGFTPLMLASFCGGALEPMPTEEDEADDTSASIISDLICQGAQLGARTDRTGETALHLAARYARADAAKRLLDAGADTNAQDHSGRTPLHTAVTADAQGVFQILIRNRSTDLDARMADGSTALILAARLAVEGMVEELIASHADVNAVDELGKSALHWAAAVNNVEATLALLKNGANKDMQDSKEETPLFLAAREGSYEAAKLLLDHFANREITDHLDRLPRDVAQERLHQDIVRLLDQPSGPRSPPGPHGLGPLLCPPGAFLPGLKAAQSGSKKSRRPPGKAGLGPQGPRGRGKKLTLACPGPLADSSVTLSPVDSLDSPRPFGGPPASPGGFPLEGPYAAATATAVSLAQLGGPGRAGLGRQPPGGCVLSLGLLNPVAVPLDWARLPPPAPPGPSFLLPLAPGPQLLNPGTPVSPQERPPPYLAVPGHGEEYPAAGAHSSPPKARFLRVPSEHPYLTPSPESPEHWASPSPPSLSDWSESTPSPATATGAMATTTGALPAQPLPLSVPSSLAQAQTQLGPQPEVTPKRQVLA
Fibroblast growth factor 10 (Homo sapiens), sequence (O15520 whole entry, looked up): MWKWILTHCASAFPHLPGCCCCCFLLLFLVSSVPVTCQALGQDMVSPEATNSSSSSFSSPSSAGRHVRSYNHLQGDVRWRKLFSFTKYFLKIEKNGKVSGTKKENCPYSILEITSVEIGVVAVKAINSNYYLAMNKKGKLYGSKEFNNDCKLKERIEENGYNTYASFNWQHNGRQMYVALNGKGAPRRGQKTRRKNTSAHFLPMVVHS
Dickkopf-related protein 1 (Homo sapiens), sequence (O94907 whole entry, looked up): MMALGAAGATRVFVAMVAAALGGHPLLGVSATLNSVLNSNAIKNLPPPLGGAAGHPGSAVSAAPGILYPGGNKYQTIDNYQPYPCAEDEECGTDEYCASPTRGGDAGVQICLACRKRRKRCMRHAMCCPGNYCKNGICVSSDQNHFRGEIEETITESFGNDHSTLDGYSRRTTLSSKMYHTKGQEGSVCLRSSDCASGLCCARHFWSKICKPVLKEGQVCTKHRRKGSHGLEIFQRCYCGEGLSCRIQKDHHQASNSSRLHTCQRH
Epidermal growth factor receptor (Homo sapiens), sequence (P00533 whole entry, looked up): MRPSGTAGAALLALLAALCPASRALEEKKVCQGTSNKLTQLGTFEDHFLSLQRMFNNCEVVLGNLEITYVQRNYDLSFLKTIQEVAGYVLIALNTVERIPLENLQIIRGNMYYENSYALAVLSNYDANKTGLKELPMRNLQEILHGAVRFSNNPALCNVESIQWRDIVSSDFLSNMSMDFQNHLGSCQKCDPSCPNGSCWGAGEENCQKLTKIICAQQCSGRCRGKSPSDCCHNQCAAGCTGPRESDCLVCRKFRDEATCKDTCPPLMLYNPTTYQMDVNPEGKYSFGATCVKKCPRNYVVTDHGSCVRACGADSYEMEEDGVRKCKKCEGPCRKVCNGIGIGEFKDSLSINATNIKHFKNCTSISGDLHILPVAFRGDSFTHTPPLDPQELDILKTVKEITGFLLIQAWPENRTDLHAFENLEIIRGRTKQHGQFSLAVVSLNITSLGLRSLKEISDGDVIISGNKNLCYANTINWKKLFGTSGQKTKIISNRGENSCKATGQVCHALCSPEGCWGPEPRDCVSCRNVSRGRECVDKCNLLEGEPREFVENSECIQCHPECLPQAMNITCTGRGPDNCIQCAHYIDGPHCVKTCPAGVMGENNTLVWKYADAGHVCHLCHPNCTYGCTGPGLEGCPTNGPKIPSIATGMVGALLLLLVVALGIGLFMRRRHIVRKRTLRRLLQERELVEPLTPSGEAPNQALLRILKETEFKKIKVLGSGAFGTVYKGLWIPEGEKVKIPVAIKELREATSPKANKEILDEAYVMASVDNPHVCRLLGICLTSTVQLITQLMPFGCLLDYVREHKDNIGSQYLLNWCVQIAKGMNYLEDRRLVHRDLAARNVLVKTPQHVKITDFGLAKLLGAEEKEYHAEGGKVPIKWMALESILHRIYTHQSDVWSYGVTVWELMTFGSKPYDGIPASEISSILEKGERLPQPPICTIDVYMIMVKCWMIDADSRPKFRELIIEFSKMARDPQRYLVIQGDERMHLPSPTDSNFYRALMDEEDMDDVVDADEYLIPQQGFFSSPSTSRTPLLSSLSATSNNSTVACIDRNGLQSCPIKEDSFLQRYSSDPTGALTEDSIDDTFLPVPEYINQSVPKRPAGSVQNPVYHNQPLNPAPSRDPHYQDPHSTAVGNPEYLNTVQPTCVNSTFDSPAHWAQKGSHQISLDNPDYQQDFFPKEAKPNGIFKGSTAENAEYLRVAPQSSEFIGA
Torsin-1A-interacting protein 2 (Homo sapiens), sequence (Q8NFQ8 whole entry, looked up): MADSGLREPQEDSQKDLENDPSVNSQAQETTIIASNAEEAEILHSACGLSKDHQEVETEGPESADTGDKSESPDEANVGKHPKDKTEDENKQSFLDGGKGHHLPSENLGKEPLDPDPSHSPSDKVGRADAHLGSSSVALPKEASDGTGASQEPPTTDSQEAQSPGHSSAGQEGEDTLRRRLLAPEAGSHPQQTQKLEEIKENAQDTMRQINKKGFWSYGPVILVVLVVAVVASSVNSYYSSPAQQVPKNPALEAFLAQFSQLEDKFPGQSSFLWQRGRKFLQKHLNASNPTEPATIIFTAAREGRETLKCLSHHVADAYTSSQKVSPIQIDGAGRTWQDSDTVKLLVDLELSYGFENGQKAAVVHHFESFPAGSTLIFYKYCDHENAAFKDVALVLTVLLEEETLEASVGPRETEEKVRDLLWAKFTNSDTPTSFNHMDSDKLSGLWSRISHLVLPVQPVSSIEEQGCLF
Follistatin-related protein 3 (Homo sapiens), sequence (O95633 whole entry, looked up): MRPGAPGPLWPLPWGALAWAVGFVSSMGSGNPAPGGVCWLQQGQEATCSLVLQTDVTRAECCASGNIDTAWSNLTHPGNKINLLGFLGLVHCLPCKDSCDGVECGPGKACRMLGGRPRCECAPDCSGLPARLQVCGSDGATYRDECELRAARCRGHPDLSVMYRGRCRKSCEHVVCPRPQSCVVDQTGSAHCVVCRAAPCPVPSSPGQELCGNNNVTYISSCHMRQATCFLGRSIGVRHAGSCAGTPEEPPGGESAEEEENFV

On to `Cc1ccc(S(=O)(=O)n2c3ccccc3c3nnc(C(=O)c4ccccc4)nc32)cc1`, for which the composite z-score was -0.875 in assay [1]; -0.0929 in [5]; -0.122 in assay [7]; 0.0828 in assay [8]; -0.467 in [9]; 0.0099 in [10]. The composite z-score in [11] is -0.0568; in assay [12] it was -0.153; in assay [13] it was -0.22; in assay [15], 0.328; in assay [16] it was 0.0643; in assay [17], 0.494. The composite z-score in assay [18] came to 0.511; in assay [19] it was 0.563; in assay [20] it was 0.546. In addition, the z-score in [2] is -0.232 (inactive); in [3], -0.683 (inactive); in assay [4], 0.881 (inactive); in [6], 0.878 (inactive); in assay [14] it was -1.04 (inactive).
With `CO[C@H]1COC(=O)CC=C[C@H](C)[C@@H](OC)COC(=O)[C@@H](C)COC(=O)CC=C[C@@H]1C`, the composite z-score in assay [1] is 1.48; in assay [5] it was -0.108; in [7], -0.235; in assay [8], 2.04; in assay [9], -0.399; in assay [10], -0.0171. The composite z-score was 0.567 in [11]; -0.909 in assay [12]; -1.66 in assay [13]; 0.902 in assay [15]; 0.709 in [16]; 1.32 in assay [17]. In addition, the composite z-score came out at 1.47 in assay [18], 1.3 in assay [19] and 1.79 in assay [20]. Moreover, the z-score was 0.235 (inactive) in assay [2]; -1.41 (inactive) in assay [3]; -0.487 (inactive) in [4]; -0.176 (inactive) in assay [6]; 0.337 (inactive) in [14].
For `COC(=O)CC=C[C@@H](C)[C@@H](C=NO[C@@H](C)c1cn([C@H](CO)Cc2ccccc2)nn1)NS(=O)(=O)c1ccc(C)cc1`, the composite z-score in assay [1] was 0.526; in assay [5], 0.112; in assay [7], -0.247; in assay [8], 0.321; in assay [9] it was 0.381; in assay [10], -0.0398. For the same molecule, the composite z-score was 1.18 in [11]; -0.0838 in [12]; -0.668 in assay [13]; 0.582 in [15]; 0.252 in [16]; 0.519 in [17]. Moreover, the composite z-score in assay [18] worked out at 0.449; in assay [19] it was 0.47; in [20] it was 0.408. For the same molecule, the z-score was -2.32 (inactive) in [2]; -1.2 (inactive) in assay [3]; -0.88 (inactive) in assay [4]; 0.122 (inactive) in assay [6]; -0.83 (inactive) in [14].
For `CCO[C@H](c1cc(OC)cc([N+](=O)[O-])c1OC)[C@H](C)C=CCC(=O)OC`, the composite z-score is 1.11 in assay [1]; -0.746 in assay [5]; -0.233 in assay [7]; 0.927 in assay [8]; 0.0565 in assay [9]; -0.123 in [10]. Further, the composite z-score is 0.54 in assay [11]; -0.295 in assay [12]; -0.776 in [13]; 0.0681 in [15]; 0.117 in assay [16]; 0.147 in assay [17]. Also, the composite z-score was found to be 0.385 in [18], 0.505 in assay [19] and 0.0666 in assay [20]. For the same molecule, the z-score in [2] was -0.57 (inactive); in [3] it was -1.18 (inactive); in [4], -0.187 (inactive); in assay [6], 0.545 (inactive); in [14], 0.402 (inactive).
For `CO[C@@H]1C=CCC(=O)N2CCC[C@H]2C(=O)OC[C@@H](C)C(=O)OC[C@H]1C`, the composite z-score in assay [1] is 0.865; in [5] it was -0.334; in [7], -0.143; in [8] it was 1.56; in assay [9] it was -0.0741; in assay [10] it was -0.0444. The composite z-score in assay [11] was 1.1; in assay [12], -0.21; in [13], -0.822; in assay [15] it was 0.441; in assay [16], 0.484; in assay [17], 0.521. Moreover, the composite z-score was 1.44 in assay [18], 1.43 in assay [19] and 0.163 in [20]. In addition, the z-score in assay [2] was -0.0313 (inactive); in assay [3] it was -1.32 (inactive); in assay [4], -0.918 (inactive); in [6], 0.872 (inactive); in assay [14] it was -0.497 (inactive).

Values taken from PubChem BioAssay.
